Laboratory results published in the supplement of paper PMC11732987, “Enantioselective OTUD7B fragment discovery through chemoproteomics screening and high-throughput optimisation” (Communications Chemistry, 2025).

Legend:
Experiment in all cases: log2 ratio of Biotin-Ahx-Ub-VS probe labelling (fragment/DMSO); higher = less target engagement (more negative = stronger competition), active = hit call of the paper (q ≤ 0.05, log2 ratio ≤ -1)
Conditions in all cases: compound concentration: 200 uM; treatment time: 3 h
[1] = target: USP34 (UniProt Q70CQ2)
USP34, sequence (Q70CQ2 whole entry, the tested form may be a part): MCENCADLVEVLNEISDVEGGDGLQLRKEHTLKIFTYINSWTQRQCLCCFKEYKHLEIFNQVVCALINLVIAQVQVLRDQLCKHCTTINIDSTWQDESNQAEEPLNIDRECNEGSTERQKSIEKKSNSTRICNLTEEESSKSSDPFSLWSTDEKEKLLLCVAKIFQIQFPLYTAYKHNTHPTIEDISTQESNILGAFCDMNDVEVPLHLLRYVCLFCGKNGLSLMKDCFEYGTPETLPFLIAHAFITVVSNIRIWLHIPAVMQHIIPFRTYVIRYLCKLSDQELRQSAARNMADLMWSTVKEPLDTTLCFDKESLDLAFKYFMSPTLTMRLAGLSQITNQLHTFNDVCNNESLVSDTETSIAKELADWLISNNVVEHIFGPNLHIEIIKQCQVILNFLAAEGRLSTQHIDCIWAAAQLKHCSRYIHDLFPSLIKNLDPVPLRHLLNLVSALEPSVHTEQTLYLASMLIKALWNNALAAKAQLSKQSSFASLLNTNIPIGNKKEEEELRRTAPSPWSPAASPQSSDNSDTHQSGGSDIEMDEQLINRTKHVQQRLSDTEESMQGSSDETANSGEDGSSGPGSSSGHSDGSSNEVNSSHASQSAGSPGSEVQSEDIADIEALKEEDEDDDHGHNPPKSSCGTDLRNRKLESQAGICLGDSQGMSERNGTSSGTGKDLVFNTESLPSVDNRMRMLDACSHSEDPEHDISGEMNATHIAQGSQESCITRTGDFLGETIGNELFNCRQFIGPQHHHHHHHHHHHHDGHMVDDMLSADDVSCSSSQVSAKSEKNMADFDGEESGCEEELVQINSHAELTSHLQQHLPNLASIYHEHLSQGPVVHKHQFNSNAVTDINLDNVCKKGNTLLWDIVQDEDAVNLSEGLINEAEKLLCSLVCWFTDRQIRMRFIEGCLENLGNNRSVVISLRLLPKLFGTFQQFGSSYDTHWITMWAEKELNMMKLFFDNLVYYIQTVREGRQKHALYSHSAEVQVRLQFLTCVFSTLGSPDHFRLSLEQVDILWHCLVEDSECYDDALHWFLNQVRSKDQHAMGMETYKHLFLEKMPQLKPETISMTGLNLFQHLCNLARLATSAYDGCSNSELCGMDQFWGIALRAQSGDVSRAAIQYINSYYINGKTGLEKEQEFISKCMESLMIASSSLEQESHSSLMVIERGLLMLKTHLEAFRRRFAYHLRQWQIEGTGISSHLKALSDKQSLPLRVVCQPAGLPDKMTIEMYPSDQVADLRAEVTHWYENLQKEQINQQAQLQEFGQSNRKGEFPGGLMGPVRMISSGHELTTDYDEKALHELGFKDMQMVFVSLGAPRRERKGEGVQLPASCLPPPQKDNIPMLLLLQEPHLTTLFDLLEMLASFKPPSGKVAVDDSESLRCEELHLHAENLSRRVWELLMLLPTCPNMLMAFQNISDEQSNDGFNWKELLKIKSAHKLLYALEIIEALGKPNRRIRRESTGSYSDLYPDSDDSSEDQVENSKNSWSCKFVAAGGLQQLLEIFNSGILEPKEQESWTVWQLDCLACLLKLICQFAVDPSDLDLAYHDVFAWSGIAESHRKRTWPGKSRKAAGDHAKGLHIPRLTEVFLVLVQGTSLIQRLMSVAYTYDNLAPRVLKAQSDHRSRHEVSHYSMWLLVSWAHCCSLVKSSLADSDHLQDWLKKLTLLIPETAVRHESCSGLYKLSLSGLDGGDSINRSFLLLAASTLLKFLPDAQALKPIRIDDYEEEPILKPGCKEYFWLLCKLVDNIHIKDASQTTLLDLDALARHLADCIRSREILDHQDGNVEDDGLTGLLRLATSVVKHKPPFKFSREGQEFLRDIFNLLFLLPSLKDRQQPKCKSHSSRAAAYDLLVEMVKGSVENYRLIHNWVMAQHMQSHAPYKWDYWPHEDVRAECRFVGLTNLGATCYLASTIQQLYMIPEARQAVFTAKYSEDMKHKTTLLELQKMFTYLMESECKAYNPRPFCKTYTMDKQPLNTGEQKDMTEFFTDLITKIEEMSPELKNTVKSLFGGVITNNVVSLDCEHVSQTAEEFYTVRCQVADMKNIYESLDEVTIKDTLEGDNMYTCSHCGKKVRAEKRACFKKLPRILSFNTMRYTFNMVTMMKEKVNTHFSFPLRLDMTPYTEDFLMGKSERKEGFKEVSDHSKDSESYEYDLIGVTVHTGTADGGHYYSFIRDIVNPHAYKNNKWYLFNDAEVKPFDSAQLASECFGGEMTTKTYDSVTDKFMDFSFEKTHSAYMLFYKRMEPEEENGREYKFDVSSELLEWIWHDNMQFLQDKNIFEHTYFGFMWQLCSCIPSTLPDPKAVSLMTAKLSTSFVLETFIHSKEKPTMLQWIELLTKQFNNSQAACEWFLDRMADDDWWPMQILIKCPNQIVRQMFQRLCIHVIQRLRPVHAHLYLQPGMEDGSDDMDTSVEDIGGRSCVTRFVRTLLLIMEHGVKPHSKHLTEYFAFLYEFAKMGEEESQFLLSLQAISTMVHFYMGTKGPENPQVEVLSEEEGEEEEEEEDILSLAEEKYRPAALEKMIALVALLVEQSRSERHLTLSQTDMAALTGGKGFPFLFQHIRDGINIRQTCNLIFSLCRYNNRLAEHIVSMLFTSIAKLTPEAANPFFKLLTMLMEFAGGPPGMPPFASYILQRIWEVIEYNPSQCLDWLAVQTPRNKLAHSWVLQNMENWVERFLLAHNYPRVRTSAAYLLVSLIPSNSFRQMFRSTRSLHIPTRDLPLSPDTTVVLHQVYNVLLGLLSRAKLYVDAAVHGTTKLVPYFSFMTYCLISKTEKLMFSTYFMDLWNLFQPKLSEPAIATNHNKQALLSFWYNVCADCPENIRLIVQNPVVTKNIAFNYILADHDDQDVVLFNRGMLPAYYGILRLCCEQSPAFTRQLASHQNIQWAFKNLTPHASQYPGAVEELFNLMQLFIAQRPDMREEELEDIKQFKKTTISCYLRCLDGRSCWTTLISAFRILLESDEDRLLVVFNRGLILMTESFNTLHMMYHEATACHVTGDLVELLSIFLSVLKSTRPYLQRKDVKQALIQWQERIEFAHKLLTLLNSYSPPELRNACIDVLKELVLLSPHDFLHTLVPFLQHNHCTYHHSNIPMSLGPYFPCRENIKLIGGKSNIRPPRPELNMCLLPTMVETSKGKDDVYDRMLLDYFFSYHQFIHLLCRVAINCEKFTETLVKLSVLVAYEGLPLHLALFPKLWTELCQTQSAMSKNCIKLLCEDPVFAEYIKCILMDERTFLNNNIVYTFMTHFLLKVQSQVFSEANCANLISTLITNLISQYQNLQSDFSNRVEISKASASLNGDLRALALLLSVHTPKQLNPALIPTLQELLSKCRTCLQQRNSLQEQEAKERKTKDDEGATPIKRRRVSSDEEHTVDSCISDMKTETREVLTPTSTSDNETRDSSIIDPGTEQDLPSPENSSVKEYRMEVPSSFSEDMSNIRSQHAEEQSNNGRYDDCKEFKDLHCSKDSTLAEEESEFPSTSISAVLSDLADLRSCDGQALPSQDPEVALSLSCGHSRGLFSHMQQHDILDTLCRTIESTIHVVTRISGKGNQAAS
Procedure, shortened: (§1)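 Average log2 ratios of fragment over vehicle were obtained by unpaired t-test from global-median-normalised Spectronaut label-free quantities. Proteins with ≥2 unique peptides were included. HEK293T lysate (495 µg per sample) was treated in triplicate with fragment at 200 µM or vehicle for 3 h, then with Biotin-Ahx-Ub-VS at 0.5 µM final for 1 h, and labelled DUBs were NeutrAvidin-enriched and run by diaPASEF LC-MS/MS.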

[2] = target: T1, USP36 (UniProt Q9P275)
T1 sequence (whole entry): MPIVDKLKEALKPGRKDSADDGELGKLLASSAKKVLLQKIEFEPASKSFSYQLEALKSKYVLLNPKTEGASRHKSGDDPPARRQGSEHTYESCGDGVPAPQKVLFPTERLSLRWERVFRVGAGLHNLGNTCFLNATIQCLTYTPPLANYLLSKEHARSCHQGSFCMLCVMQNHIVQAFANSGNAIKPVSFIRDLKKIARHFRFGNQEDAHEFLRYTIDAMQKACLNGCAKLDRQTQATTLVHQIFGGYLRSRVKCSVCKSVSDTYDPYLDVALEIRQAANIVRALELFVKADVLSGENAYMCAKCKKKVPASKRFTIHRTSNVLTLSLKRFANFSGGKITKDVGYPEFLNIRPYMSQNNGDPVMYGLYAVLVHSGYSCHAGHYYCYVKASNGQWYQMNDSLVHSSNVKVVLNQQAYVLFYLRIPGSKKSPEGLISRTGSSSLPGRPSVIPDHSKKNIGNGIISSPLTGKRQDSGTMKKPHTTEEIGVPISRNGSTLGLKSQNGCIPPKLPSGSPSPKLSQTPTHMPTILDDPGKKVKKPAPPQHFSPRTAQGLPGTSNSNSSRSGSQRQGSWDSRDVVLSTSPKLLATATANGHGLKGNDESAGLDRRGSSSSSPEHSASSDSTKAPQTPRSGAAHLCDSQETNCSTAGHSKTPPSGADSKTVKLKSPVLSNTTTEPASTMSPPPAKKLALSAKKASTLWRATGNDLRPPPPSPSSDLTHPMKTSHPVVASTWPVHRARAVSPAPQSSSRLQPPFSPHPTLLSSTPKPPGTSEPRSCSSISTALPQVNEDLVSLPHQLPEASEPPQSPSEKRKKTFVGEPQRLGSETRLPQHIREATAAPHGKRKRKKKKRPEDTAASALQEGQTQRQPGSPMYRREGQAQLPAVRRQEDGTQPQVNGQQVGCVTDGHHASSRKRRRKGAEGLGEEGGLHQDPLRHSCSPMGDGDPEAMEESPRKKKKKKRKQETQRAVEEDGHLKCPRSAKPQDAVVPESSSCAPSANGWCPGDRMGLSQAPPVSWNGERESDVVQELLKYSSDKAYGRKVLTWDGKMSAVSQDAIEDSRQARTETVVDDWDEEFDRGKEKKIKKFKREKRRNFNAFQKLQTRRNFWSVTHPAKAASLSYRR
Procedure, shortened: as §1

[3] = target: T2, USP38 (UniProt Q8NB14)
T2 sequence (whole entry): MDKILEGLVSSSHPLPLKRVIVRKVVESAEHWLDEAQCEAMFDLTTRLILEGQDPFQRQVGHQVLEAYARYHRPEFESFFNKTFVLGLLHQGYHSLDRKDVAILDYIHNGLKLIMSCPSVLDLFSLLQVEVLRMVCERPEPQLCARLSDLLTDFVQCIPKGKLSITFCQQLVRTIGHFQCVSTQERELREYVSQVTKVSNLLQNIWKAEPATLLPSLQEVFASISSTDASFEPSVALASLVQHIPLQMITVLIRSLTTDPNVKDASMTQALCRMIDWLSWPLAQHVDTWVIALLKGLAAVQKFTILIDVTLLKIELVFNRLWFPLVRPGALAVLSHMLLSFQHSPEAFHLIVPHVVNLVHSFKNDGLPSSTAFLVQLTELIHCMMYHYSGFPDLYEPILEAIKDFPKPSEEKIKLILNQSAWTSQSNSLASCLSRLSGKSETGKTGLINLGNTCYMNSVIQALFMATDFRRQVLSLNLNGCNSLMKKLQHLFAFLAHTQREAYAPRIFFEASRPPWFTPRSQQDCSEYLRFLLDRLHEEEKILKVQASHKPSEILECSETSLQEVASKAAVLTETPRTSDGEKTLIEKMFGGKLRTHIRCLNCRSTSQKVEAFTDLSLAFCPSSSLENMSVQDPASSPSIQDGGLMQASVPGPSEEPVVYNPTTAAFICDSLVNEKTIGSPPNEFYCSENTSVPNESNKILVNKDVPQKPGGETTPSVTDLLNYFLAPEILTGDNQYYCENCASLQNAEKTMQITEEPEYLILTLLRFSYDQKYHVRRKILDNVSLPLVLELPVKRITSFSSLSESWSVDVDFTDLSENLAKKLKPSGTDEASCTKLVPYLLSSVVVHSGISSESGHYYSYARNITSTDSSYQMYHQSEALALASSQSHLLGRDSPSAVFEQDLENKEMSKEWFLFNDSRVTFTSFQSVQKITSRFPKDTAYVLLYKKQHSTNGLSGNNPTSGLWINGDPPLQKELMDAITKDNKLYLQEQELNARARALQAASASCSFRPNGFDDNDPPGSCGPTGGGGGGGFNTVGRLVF
Procedure, shortened: as §1

[4] = target: T3, USP39 (UniProt Q53GS9)
T3 sequence (whole entry): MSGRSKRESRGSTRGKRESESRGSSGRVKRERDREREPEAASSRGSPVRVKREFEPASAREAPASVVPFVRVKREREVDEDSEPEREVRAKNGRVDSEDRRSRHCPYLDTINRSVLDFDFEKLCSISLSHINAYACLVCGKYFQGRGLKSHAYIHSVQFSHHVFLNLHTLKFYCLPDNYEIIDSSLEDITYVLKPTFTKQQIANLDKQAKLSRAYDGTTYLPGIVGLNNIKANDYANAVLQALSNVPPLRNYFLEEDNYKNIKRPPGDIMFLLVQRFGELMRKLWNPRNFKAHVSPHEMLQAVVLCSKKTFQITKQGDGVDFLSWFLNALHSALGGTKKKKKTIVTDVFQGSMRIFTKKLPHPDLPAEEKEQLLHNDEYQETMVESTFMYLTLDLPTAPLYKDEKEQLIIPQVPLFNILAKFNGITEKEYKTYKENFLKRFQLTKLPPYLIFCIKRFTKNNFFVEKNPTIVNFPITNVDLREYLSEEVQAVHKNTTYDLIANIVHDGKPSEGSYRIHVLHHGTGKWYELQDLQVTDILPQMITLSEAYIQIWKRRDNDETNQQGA
Procedure, shortened: as §1

[5] = target: T4, USP4 (UniProt Q13107)
T4 sequence (whole entry): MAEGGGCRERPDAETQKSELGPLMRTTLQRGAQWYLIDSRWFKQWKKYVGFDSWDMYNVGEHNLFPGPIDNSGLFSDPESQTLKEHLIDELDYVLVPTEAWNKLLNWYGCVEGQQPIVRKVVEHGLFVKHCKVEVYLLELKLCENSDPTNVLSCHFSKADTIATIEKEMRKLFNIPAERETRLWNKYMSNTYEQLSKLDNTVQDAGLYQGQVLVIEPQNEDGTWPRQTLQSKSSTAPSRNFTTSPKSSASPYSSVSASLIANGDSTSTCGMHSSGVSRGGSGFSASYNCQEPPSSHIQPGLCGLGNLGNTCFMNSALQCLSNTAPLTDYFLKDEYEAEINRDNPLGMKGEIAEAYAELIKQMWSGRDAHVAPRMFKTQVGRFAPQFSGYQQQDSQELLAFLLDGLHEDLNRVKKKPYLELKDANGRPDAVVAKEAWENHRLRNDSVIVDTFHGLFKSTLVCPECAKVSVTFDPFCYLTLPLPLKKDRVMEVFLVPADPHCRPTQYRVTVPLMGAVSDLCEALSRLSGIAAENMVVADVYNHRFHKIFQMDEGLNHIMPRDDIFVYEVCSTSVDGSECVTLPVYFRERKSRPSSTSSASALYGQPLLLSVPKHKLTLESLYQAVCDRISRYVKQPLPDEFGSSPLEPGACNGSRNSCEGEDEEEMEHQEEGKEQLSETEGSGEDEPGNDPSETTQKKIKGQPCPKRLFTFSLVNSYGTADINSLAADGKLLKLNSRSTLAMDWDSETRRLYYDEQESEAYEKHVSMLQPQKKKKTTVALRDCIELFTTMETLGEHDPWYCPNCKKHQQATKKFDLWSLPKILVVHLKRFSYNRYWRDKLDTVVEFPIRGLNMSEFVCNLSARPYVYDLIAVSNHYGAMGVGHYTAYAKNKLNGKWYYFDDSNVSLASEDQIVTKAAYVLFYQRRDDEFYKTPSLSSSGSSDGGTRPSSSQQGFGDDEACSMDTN
Procedure, shortened: as §1

Measured: log2 ratio of Biotin-Ahx-Ub-VS probe labelling

O=C(CCl)NC1CCCCNC1=O (stereo not given)
inactive: [1] -0.126 | [2] -0.314 | [3] -0.0226 | [4] 0.0502 | [5] -0.25
